High-throughput results deposited in PubChem BioAssay by National Center for Advancing Translational Sciences (NCATS).
RORgamma inh: blocks mouse ROR gamma transcriptional activity | Drosophila S2 Gal4-RORgamma UAS-luciferase reporter, 20 h | Potency, µM (highest dose often 53.6 µM), inactives show at the highest dose activity change, negative = inhibition, actives largely listed as inhibitors | 310,000 compounds, 5.4% hits | AID 2551; further: nearly all actives have a fitted effect of over 60% in size
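Luminescence from a UAS-regulated Photinus luciferase reporter in stably transfected Drosophila Schneider cells is measured; decreased signal marks ROR gamma inhibition. Fusion expression is induced by 700 uM copper sulfate for 20 hr.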
DT40 TDP1 no CPT: qHTS for Inhibitors of human tyrosyl-DNA phosphodiesterase 1 (TDP1): qHTS in cells in absence of CPT. DT40 Tdp1-/- hTDP1 cells, no CPT, ATP luminescence, 48 h. Potency, µM (top dose mostly 46.2 µM), for inactives: at the highest dose activity change, negative = growth inhibition, usual class: inhibitors. 420,000 compounds, 15% hits. AID 686978, 2013; further: nearly all actives have a fitted effect of over 55% in size
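Readout: luminescence from CellTiter-Glo after 30 min in the dark at RT. Cells: DT40 Tdp1-/- with stable hTDP1, 400/well. Exposure: compounds alone, ≥48 hr, 37 °C.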
TDP1 cell CPT: growth inhibition of DT40 Tdp1-/-;hTDP1 cells with camptothecin (screen for TDP1 inhibitors); chicken DT40 Tdp1-/-;hTDP1 cells + 20 nM CPT, ATP luminescence, 48 h; Potency, µM (doses to about 46.2 µM), for inactives: top-dose activity change, negative = growth inhibition, usual class: inhibitors; 420,000 compounds, 12% hits; further: nearly all actives have a fitted effect of over 55% in size
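Chicken DT40 Tdp1-/- cells complemented with human TDP1, 400 cells/well, exposed to compounds plus 20 nM camptothecin for at least 48 h at 37 C; viability read as ATP content by CellTiter-Glo luminescence.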
TDP1 inh: blocks human tyrosyl-DNA phosphodiesterase 1 | Q9NUW8 | recombinant TDP1, AlphaScreen DNA substrate cleavage | Potency, µM (series often up to 130 µM), without a hit: at the top dose activity change, negative = inhibition, usual class: inhibitors | 350,000 compounds, 0.28% hits | AID 485290; further: nearly all actives have a fitted effect of over 40% in size
Target sequence (Q9NUW8 whole entry, looked up): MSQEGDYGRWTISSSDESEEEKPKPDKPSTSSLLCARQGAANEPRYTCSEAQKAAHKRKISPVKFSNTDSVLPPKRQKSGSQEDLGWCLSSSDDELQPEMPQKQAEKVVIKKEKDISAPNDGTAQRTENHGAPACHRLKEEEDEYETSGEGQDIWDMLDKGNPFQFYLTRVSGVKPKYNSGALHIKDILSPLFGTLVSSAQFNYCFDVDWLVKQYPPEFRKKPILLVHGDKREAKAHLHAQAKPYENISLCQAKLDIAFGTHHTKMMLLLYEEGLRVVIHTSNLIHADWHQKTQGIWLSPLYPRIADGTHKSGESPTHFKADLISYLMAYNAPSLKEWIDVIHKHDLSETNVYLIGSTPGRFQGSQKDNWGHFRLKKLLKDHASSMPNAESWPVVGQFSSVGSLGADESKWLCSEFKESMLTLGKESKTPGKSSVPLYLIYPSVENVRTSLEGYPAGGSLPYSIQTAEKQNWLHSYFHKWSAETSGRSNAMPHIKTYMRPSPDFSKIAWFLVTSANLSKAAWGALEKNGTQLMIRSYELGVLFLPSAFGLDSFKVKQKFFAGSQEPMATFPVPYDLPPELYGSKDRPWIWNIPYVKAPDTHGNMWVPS
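AlphaScreen read-out: signal falls as enzyme removes the 3' tyrosine-FITC from a 5'-biotinylated DNA oligo (15 nM, 5 min, RT). Enzyme was E. coli-made recombinant Tdp1 at 1 nM, exposed to compound for 15 min beforehand; beads 10 ug/ml, 10 min.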
Gal4-VP16 FLuc: Gal4-VP16 reporter inhibition counter-screen. Drosophila S2 Gal4-VP16 UAS-luciferase, luminescence, 20 h. Potency, µM (highest dose often 53.6 µM), for inactives: at the highest dose activity, negative = inhibition, actives largely listed as inhibitors. 310,000 compounds, 3.5% hits. AID 2546;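 further: Gal4-VP16 expression switched on by copper sulfate through the metallothionein promoter; nearly all actives have a fitted effect of over 50% in size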
* = called active by the depositor; [ ] = remark or other dose. The list is not random: actives were taken first. Their share in the collection is about 19%. The call rests on the fitted dose curve; in most records, active means well fitted curve in the direction sought with a large enough effect; inconclusive means small, poorly fitted or top-dose-only effect, or another doubt; inactive means no such curve, though single readings can be large; an effect the other way counts as inactive or inconclusive. On the % scale 0 is the no-effect control and ±100 the full control effect; potency means the concentration at half of the fitted maximal effect.

Screening N#Cc1nc(COc2ccc(-c3ccccc3)cc2)oc1NCCCN1CCOCC1 returned RORgamma inh inconclusive, DT40 TDP1 no CPT 23.1µM*, TDP1 cell CPT 23.1µM*, TDP1 inh 4.1% and Gal4-VP16 FLuc 6.6%.
For COc1cccc(CN2C(=NC(=O)C3CCCO3)SC3CS(=O)(=O)CC32)c1 (stereo not given) the results were DT40 TDP1 no CPT 5.3% and TDP1 cell CPT 8.6%.
For CC1(N2CCOCC2)C(=O)c2ccccc2C1=O the results were RORgamma inh -4.5%, DT40 TDP1 no CPT -17.1%, TDP1 cell CPT 5.6%, TDP1 inh -2.6% and Gal4-VP16 FLuc -11.9%.
For CCC(Oc1ccccc1)C(=O)N1CCN(S(=O)(=O)c2ccccc2)CC1 (stereo not given) the results were DT40 TDP1 no CPT inconclusive, TDP1 cell CPT -14.2% and TDP1 inh 1.2%.
Screening Cc1cccc(NC(=O)CSc2ccc(-c3ccccn3)nn2)c1 returned DT40 TDP1 no CPT inconclusive, TDP1 cell CPT inconclusive and TDP1 inh 5.1%.
CCC1CCCCN1C(=O)c1cc(S(=O)(=O)N2CCOCC2)ccc1C (stereo not given) was read as DT40 TDP1 no CPT inconclusive, TDP1 cell CPT inconclusive and TDP1 inh 0.2%.
For O=C1/C(=C/N(C(=O)c2ccco2)c2ccc(Cl)cc2)Sc2ccccc21 the results were RORgamma inh inconclusive, DT40 TDP1 no CPT 16.4µM*, TDP1 cell CPT 23.1µM*, TDP1 inh 2.7% and Gal4-VP16 FLuc inconclusive.
CS(=O)(=O)N(CC(=O)N1CCN(Cc2ccccc2)CC1)c1cccc(Cl)c1 was read as RORgamma inh -0.9%, DT40 TDP1 no CPT -19.2%, TDP1 cell CPT inconclusive and Gal4-VP16 FLuc 7.9%.
Screening Cc1noc(C)c1CSCC(=O)Nc1cc(Cl)ccc1N1CCOCC1 returned DT40 TDP1 no CPT -24.5%, TDP1 cell CPT -19.7% and TDP1 inh 4.4%.
Screening O=C(NC1CCCC1)C(c1ccccn1)N(C(=O)c1csnn1)c1ccccc1F (stereo not given) returned RORgamma inh inconclusive, DT40 TDP1 no CPT -23.3%, TDP1 cell CPT -1.5%, TDP1 inh 7.2% and Gal4-VP16 FLuc -1.5%.
`Cc1ncsc1CCC(=O)N1CCCC(Nc2ccc(F)c(F)c2)C1` (stereo not given) gave RORgamma inh 38.7%, DT40 TDP1 no CPT inconclusive, TDP1 cell CPT 13µM*, TDP1 inh 4.4% and Gal4-VP16 FLuc 2.9%.
Cc1ccc(C)c(C(=O)COc2ccccc2[N+](=O)[O-])c1 was read as RORgamma inh -97.3%, DT40 TDP1 no CPT 10.3µM*, TDP1 cell CPT 5.17µM*, TDP1 inh 2.7% and Gal4-VP16 FLuc 12.6µM*.
Screening CCc1cc(-c2oncc2-c2ccc(OC)cc2)c(O)cc1OC returned RORgamma inh inconclusive, TDP1 inh 8.2% and Gal4-VP16 FLuc 14.1µM*.
Screening O=C1COc2ccc(N3C(=O)C=CC3=O)cc2N1 returned RORgamma inh 6.31µM*, TDP1 inh -5.5% and Gal4-VP16 FLuc 10µM*.
O=C(C1CCCCC1)N1C[C@@H](n2cc(-c3ccc(F)cc3)nn2)[C@H](O)C[C@@H]1c1ccc(Cl)cc1 was read as DT40 TDP1 no CPT 23.1µM* and TDP1 cell CPT 18.4µM*.
Screening O=C1c2ccccc2C(=O)N1CCN1CCc2ccccc21 returned RORgamma inh -3.3%, DT40 TDP1 no CPT -0.2%, TDP1 cell CPT 1.7%, TDP1 inh 5.9% and Gal4-VP16 FLuc -0.2%.
Screening Cc1nc(SCc2ccc(Cl)c(Cl)c2)ncc1C(=O)O returned RORgamma inh inconclusive, DT40 TDP1 no CPT -18.3%, TDP1 cell CPT 1.3%, TDP1 inh 1.2% and Gal4-VP16 FLuc -12.3%.
Screening O=C(c1cccc(F)c1)N1CCC2(CCN(Cc3cc(C(F)(F)F)cc(C(F)(F)F)c3)CC2)CC1 returned RORgamma inh 0.1%, DT40 TDP1 no CPT 18.4µM*, TDP1 cell CPT inconclusive and Gal4-VP16 FLuc -9.2%.
Screening Cc1csc(=O)n1CCC(=O)OCC(=O)NCc1ccc(Cl)cc1Cl returned DT40 TDP1 no CPT 2.8%, TDP1 cell CPT -20.8% and TDP1 inh -6.0%.
CN1OC[C@@H]2CN(C(=O)Cc3ccccc3)[C@H](c3ccccc3Br)C[C@@H]21 was read as DT40 TDP1 no CPT -27.2% and TDP1 cell CPT -6.0%.
`CN(Cc1ccccc1)C(=O)c1ncn(C)c1C(=O)N(C)Cc1ccccc1` gave DT40 TDP1 no CPT -24.8%, TDP1 cell CPT -11.7% and TDP1 inh 0.4%.
Screening O=C(Nc1cccc([N+](=O)[O-])c1)c1ccc(CN2CCOCC2)cc1 returned RORgamma inh inconclusive, DT40 TDP1 no CPT -25.2%, TDP1 cell CPT -5.4%, TDP1 inh 1.2% and Gal4-VP16 FLuc inconclusive.
`O=C(Nc1ccc2c(c1)CCC2)C1CCN(c2c3c(nc4ncnn24)CCC3)CC1` gave RORgamma inh inconclusive, DT40 TDP1 no CPT 20.6µM*, TDP1 cell CPT 23.1µM*, TDP1 inh -1.9% and Gal4-VP16 FLuc -7.3%.
O=C(/C=C/c1ccco1)OCc1nnc(-c2ccc(Cl)cc2)o1 was read as RORgamma inh 15.7%, DT40 TDP1 no CPT -8.8%, TDP1 cell CPT 6.8% and Gal4-VP16 FLuc -7.3%.
Cc1ccc(CNc2nc3cc(-c4ccccc4)sc3c(=O)n2C)c(C)c1 was read as DT40 TDP1 no CPT -25.3% and TDP1 cell CPT 16.4µM*.
For COc1ccc(N(C(=O)c2ccc(Br)o2)C2C=CS(=O)(=O)C2)cc1 (stereo not given) the results were RORgamma inh 33.3%, DT40 TDP1 no CPT 13µM*, TDP1 cell CPT 13µM*, TDP1 inh 3.9% and Gal4-VP16 FLuc 1.7%.
`Cc1ccccc1OCCCCc1c(C)n[nH]c1C` gave RORgamma inh inconclusive, DT40 TDP1 no CPT 18.4µM*, TDP1 cell CPT inconclusive, TDP1 inh 5.9% and Gal4-VP16 FLuc 12.6µM*.
`O=C1CN(C(=O)c2cccc(Br)c2)C(c2ccccc2)c2cc(Cl)ccc2N1` (stereo not given) gave DT40 TDP1 no CPT inconclusive, TDP1 cell CPT 5.17µM* and TDP1 inh 4.7%.
